Results published in PubChem BioAssay AID1376 (SRMLSC, 2008).
The campaign covered roughly 220,000 compounds. About 530 (0.24%) were called active. Many of the other results were omitted from the sample, so actives are more common in it than they were. Entries with a potency or affinity are not part of this list. Unmarked numbers belong to inactive results. Rule as the data show it: active = inhibition above about 13%; inconclusive = no clear call, values can overlap the other calls; inactive = below that.

What follows are compounds tested against Bifunctional protein GlmU (Mycobacterium tuberculosis (strain ATCC 25618 / H37Rv)) (UniProt P9WMN3) (assay: inhibition of mycobacterial GlmU enzyme – biochemical, glucosamine-1-phosphate acetyltransferase (AID 1376;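 also: 0% = complete reaction with vehicle and 100% = reaction without substrate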)). Details: M. tuberculosis GlmU acetyltransferase enzyme assay; stronger effect = higher value;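 tested at 30 µM in the primary screen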.
Chain of Bifunctional protein GlmU (Mycobacterium tuberculosis (strain ATCC 25618 / H37Rv)) (P9WMN3 whole entry, looked up): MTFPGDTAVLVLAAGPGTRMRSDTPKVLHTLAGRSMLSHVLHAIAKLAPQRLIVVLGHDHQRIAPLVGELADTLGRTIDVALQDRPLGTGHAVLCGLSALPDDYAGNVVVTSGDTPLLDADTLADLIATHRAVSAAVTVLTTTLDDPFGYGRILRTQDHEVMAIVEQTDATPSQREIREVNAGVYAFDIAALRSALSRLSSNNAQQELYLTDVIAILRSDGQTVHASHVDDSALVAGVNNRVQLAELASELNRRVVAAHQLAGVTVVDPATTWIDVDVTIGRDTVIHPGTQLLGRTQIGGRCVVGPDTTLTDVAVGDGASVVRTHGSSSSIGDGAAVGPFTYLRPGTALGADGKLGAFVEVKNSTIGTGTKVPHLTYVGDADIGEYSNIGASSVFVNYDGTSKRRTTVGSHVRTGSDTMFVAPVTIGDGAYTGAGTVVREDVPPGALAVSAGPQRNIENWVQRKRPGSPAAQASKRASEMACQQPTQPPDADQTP
`CCCCn1c(-c2csc(C(C)C)c2)n[nH]c1=S` showed an inhibition of -1.43%. `Cc1cccc(-n2c(-c3ccoc3C)n[nH]c2=S)c1` was tested, and the inhibition was 11.9%. In the case of `COc1ccc(-c2nc3scc(-c4ccccc4)n3n2)cc1`, the inhibition is reported as 5.16%. `Cc1ccc(S(=O)(=O)c2c(C)cc(C)nc2Cl)c(C)c1` was tested, and the inhibition was 1.23%. `CN1CCc2nc(SCc3ccccc3Br)c(C#N)cc2C1` was tested, and the inhibition was -4.18%. `NC(=O)c1ccc(/C(N)=N/S(=O)(=O)c2cc(C(F)(F)F)cc(C(F)(F)F)c2)cc1` showed an inhibition of 2.05%. For `COc1ccc(OC)c(NC=C2C(=O)OC3(CCCCC3)OC2=O)c1`, the inhibition was 2.73%. `CCCOc1ccc(C2NC(=O)NC2=O)cc1` (configuration not stated) showed an inhibition of 1.13%. With `CC(=O)c1cccc(NC(=O)C2CCCN(S(=O)(=O)c3cccc4cccnc34)C2)c1` (configuration not stated) the inhibition was 13.1% (active). `O=C1c2ccccc2C(=O)N1/N=C/c1ccc(O)c(O)c1O` gave an inhibition of 10.8%. Compound `O=C(O)c1ccc(N=Nc2c(O)[nH]c3ccccc23)cc1` has an inhibition of -3.4%. `CCOC(=O)C1=C(c2ccccc2)NC(SCC(=O)NC2CCCCC2)=C(C#N)C1c1ccco1` (configuration not stated) was tested, and the inhibition was 2.37%. `COC(=O)N/N=C/c1c(C)nn(-c2cccc(Cl)c2)c1Cl` gave an inhibition of -2.28%. `Cc1nnc(SCC(=O)N(C)CC(=O)Nc2ccc(F)cc2)n1Cc1ccccc1` was tested, and the inhibition was -4.08%. For `COc1ccc(C(=O)Nc2ccc(N3CCCC3)cc2)cc1`, the inhibition was 13.4% (active). `CCCC1=NN2C(=N)/C(=C\c3ccc(SCc4ccco4)o3)C(=O)N=C2S1` showed an inhibition of 30.6%. For `O=C(O)C(c1ccccc1)C1(O)CCCC1` (configuration not stated), the inhibition was 13.3% (active). `Cc1ccc2c(c1)C(c1ccccc1)C(=O)O2` (configuration not stated) was tested, and the inhibition was 2.36%. `CCCNC(=O)Nc1ccsc1C(=O)OC` showed an inhibition of -1.89%. Compound `CCOc1ccccc1N1CSC2=C(C#N)C(c3c(OC)ccc4ccccc34)CC(=O)N2C1` (configuration not stated) has an inhibition of 3.43%. With `Fc1ccc(OCc2nn3c(Cn4nnc5ccccc54)nnc3s2)cc1` the inhibition was 3.23%. `O=C(Nc1cccnc1)c1cc2c(ccc3ccccc32)o1` gave an inhibition of 7.23%. For `C/C(=N\NC(=O)c1ccc(F)cc1)c1cccc(NC(=O)c2ccco2)c1`, the inhibition was 1.13%. For `CCOC(=O)NC(NCc1ccccc1)(C(F)(F)F)C(F)(F)F`, the inhibition was -2.58%. For `CCC(C)(C(=O)NC1CCCCC1)N(C)C(=O)c1ccccn1` (configuration not stated), the inhibition was 14.8% (active). With `COc1cccc(/C=N/N2C(=O)CSC2=S)c1O` the inhibition was 5.18%. `COc1ccc([N+](=O)[O-])c(S(=O)(=O)c2ccccc2)n1` was tested, and the inhibition was 11.9%. `Cc1c(-c2ccco2)[n+](=O)c2c(n1[O-])CCCCC2` showed an inhibition of 3.97%. Compound `COc1ccc(CC(=O)Nc2c3c(nn2-c2cccc(C)c2C)CS(=O)C3)cc1` (configuration not stated) has an inhibition of 0.63%. With `CCCNC(=O)c1ccc(Cn2cc(C(F)(F)F)ccc2=O)cc1` the inhibition was 0.72%. Compound `O=C1CCCN1c1cc(Cl)cc(Cl)c1` has an inhibition of 0.87%. `CC(=O)Nc1ccc(/C(C)=N/NC(=O)c2ccncc2)cc1` showed an inhibition of 1.93%. `Cc1noc(NS(=O)(=O)c2ccc(N/C=C/C(=O)c3ccc(F)cc3)cc2)c1C` gave an inhibition of 3.6%. For `COC(=O)c1ccc(OCCOc2ccccc2)cc1`, the inhibition was 14.7% (active). `CC(NC(=O)c1ccco1)C(=O)OCc1cccc(Cl)c1` (configuration not stated) was tested, and the inhibition was 2.75%. For `CCN(CC)c1ccc(/C=N/N2CCN(Cc3cccc4ccccc34)CC2)c(O)c1`, the inhibition was -0.67%. `O=C(Nc1ccc(O)cc1C(=O)O)c1ccc2c(c1)C(=O)N(Cc1ccco1)C2=O` was tested, and the inhibition was 4.38%. Compound `Cc1nccn1CCCN1C(=O)OC2(CCCCC2)C1(C)O` (configuration not stated) has an inhibition of -0.12%. For `CC12CCC(c3nnc(SCc4ccc(Cl)cc4)nc31)C2(C)C` (configuration not stated), the inhibition was 7.21%. With `O=C(/C=C\c1ccco1)Oc1cccc2cccnc12` the inhibition was 0.86%. In the case of `Oc1ccc(/C=N/N(Cc2ccccc2)c2ccccc2)c(O)c1O`, the inhibition is reported as 13.5% (active). With `Cc1[nH]c2ccccc2c1C(=O)COC(=O)CCS(=O)(=O)c1ccccc1Cl` the inhibition was 0.91%. Work on `CCC(=O)Nc1c(C)cc(C)cc1Cl` yielded an inhibition of 2.67%. `CC(=O)NNC(=O)c1cc2c3ccccc3n(C)c2s1` gave an inhibition of 2.59%. With `CC(=O)Nc1ccc(S(=O)(=O)Nc2ccc(=O)n(Cc3ccc(Cl)c(Cl)c3)c2)cc1` the inhibition was -3.3%. `CCC(=O)NC1=C(NC(C)c2ccccc2)C(=O)c2ccccc2C1=O` (configuration not stated) showed an inhibition of 4.92%. In the case of `O=C(CSc1ccccn1)N/N=C/c1cc([N+](=O)[O-])ccc1O`, the inhibition is reported as 4.16%. In the case of `Cc1cccc(-c2nc3c(c(SCC(N)=O)n2)CCCC3)c1`, the inhibition is reported as 14.5% (active). `OCCNc1nc(Nc2ccccc2Cl)nc(N2CCCC2)n1` gave an inhibition of 2.46%. For `Cc1ccccc1CN1C(=O)CSc2ccc(C(=O)N3CCOCC3)cc21`, the inhibition was 0.57%. For `N#Cc1c2c(c(NCCCN3CCOCC3)n3c1nc1ccccc13)CCC2`, the inhibition was 13.8% (active). `CCOC(=O)C1Nc2ccc(C)cc2C2C=CCC12` (configuration not stated) showed an inhibition of -1.77%. In the case of `COc1ccc(N2C(=O)C(Cl)=C(Nc3ccccc3OC)C2=O)cc1`, the inhibition is reported as 3.86%. `O=C1c2ccccc2C(=O)N1CC(=O)N1c2ccccc2Sc2ccccc21` showed an inhibition of -6.14%. In the case of `COCC(C)n1c(C)cc(C(=O)CSc2nnc(Nc3ccccc3F)s2)c1C` (configuration not stated), the inhibition is reported as 1.64%. In the case of `Cc1cc(C)n2nc(C(=O)NCCc3ccccc3)nc2n1`, the inhibition is reported as 14.6% (active). `COc1cc(C(Nc2ccc(S(=O)(=O)N3CCC(C)CC3)cc2)C(=O)NCC2CCCO2)cc(OC)c1OC` (configuration not stated) was tested, and the inhibition was 0.15%. `Cc1ccc(OCc2ccc(C(=O)Nc3nc4ccccc4n3Cc3ccccc3)o2)c([N+](=O)[O-])c1` gave an inhibition of -4.38%. In the case of `CC1=C(C#N)C(=O)N(C2CCS(=O)(=O)C2)C(=O)/C1=C\c1ccco1` (configuration not stated), the inhibition is reported as 25.3% (active). Compound `CCn1c(SCC(=O)c2ccc(Cl)cc2)nnc1-c1cccs1` has an inhibition of -2.46%. `CCOc1ccccc1NC1=C(Cl)C(=O)N(c2ccccc2)C1=O` showed an inhibition of 0.96%. `CC(=O)NC(CCS(C)(=O)=O)C(=O)Nc1ccc(Oc2ccccc2)cc1` (configuration not stated) showed an inhibition of -3.46%.
